# How the values were obtained:
# Assay in all cases: DAPPL (digital affinity profiling via proximity ligation, sequencing); 10 mM Tris-HCl pH 7.5, 50 mM NaCl, 1 mM DTT, 4% glycerol, room temperature, 30 min; GST-TFs on glutathione beads, 16-mer random dsDNA library, 0.1% formaldehyde crosslink after washing; high values mean tight binding
# [1] = molecular target: T1, FLI1 (Homo sapiens, UniProt Q01543 1-452); settings: protein: recombinant; tags: N-terminal GST; dsDNA, one strand shown
# T1 sequence: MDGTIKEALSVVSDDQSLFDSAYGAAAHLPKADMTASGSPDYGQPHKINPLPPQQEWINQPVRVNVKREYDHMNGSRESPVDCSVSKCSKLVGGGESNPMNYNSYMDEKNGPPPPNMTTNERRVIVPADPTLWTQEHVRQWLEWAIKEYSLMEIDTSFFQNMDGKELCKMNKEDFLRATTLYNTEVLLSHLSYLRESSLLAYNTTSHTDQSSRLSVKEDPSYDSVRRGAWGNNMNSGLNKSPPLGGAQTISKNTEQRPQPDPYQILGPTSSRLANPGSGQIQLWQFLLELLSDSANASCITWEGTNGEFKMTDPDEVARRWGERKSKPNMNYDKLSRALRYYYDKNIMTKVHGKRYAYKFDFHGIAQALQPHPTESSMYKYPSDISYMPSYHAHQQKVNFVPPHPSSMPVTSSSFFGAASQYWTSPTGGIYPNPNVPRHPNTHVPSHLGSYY
# How it was run: (§1)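 Pools of DNA-barcoded human transcription factors, expressed in yeast as GST fusions on glutathione beads and combined with a tag-only sample, were incubated with 200 nmole of a 16-mer random double-stranded DNA library. Incubation took 30 min at room temperature in Tris/NaCl/DTT/glycerol buffer and was followed by washing, 0.1% formaldehyde crosslinking, proximity ligation (BsaI/T4 ligase, 1 h, 37 °C), PCR amplification and sequencing on an Illumina NextSeq500. Binding signal is the ratio of a hexamer's read frequency for a factor to its frequency for the tag-only sample.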
# [2] = molecular target: T2, ELK1 (Homo sapiens, UniProt P19419 1-428); settings: protein: recombinant; tags: N-terminal GST; dsDNA, one strand shown
# T2 sequence: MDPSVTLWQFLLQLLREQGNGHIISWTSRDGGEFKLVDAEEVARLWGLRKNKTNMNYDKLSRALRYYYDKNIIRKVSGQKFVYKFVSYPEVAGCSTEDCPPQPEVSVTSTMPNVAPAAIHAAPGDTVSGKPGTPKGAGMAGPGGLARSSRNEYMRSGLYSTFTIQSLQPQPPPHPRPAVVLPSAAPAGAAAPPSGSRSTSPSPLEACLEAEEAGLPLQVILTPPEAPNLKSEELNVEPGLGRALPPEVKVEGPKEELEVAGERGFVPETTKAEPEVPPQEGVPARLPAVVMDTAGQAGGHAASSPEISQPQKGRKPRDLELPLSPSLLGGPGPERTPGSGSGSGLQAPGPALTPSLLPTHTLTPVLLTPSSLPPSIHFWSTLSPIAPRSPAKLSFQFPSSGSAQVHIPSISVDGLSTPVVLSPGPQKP
# How it was run: as §1
# [3] = molecular target: T3, GABPA (Homo sapiens, UniProt Q06546 1-454); settings: protein: recombinant; tags: N-terminal GST; dsDNA, one strand shown
# T3 sequence: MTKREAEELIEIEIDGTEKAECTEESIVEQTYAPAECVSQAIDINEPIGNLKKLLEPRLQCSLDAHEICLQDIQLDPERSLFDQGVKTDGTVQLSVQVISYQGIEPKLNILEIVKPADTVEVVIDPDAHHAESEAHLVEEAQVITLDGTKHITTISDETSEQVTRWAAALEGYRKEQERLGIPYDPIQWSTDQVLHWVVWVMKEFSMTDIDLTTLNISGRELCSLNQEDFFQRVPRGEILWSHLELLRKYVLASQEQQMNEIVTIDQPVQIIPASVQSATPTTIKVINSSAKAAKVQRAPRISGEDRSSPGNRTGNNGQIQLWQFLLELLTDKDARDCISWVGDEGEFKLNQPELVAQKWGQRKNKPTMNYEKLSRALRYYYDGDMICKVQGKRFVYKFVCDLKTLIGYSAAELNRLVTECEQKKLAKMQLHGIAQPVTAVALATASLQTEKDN
# How it was run: as §1
# [4] = molecular target: T4, ERG (Homo sapiens, UniProt P11308 1-479); settings: protein: recombinant; tags: N-terminal GST; dsDNA, one strand shown
# T4 sequence: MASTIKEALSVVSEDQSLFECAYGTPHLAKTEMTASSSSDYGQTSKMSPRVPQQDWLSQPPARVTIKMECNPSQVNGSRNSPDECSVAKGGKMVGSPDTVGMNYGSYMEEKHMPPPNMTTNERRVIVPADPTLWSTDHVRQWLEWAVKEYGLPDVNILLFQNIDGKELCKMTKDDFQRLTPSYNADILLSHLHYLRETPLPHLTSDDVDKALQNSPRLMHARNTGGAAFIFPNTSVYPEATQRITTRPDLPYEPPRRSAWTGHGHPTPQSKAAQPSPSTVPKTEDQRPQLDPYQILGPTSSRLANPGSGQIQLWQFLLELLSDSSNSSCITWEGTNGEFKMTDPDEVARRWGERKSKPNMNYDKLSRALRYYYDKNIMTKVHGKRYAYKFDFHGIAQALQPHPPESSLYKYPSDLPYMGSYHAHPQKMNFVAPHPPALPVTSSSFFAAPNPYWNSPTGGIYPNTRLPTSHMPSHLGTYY
# How it was run: as §1
# [5] = molecular target: ELF1 (Homo sapiens, UniProt P32519 1-619); settings: protein: recombinant; tags: N-terminal GST; dsDNA, one strand shown
# How it was run: as §1
# [6] = molecular target: T5, EHF (Homo sapiens, UniProt Q9NZC4 1-300); settings: protein: recombinant; tags: N-terminal GST; dsDNA, one strand shown
# T5 sequence: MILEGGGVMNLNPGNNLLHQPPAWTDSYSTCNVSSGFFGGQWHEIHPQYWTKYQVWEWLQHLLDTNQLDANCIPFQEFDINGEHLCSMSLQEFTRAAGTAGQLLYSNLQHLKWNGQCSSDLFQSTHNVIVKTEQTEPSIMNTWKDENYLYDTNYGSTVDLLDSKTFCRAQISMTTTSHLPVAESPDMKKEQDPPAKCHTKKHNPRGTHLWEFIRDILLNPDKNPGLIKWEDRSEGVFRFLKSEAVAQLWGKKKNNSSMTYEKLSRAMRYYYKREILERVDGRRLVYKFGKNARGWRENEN
# How it was run: as §1
# [7] = molecular target: SPI1 (Homo sapiens, UniProt P17947 1-270); settings: protein: recombinant; tags: N-terminal GST; dsDNA, one strand shown
# How it was run: as §1
# [8] = molecular target: SPIB (Homo sapiens, UniProt Q01892 1-262); settings: protein: recombinant; tags: N-terminal GST; dsDNA, one strand shown
# How it was run: as §1
# [9] = molecular target: T6, ELK3 (Homo sapiens, UniProt P41970 1-407); settings: protein: recombinant; tags: N-terminal GST; dsDNA, one strand shown
# T6 sequence: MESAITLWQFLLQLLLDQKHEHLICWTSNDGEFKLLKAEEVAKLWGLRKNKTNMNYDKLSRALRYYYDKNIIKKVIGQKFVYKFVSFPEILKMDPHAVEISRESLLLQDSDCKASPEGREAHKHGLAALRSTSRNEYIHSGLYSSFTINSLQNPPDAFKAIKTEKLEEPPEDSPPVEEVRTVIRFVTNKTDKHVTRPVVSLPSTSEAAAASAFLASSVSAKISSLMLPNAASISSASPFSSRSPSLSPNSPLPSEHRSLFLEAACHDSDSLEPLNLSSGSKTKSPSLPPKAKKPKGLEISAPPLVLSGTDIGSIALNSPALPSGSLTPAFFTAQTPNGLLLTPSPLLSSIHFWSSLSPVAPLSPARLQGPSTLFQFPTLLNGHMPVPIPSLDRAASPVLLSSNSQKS
# How it was run: as §1
# [10] = molecular target: T7, FEV (Homo sapiens, UniProt Q99581 1-238); settings: protein: recombinant; tags: N-terminal GST; dsDNA, one strand shown
# T7 sequence: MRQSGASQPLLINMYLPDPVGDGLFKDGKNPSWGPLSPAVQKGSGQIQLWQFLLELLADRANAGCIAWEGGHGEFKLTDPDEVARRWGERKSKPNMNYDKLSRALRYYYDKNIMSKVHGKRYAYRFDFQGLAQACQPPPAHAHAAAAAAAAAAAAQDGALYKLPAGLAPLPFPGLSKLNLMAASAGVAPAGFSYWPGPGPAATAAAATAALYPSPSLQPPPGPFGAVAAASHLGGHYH
# How it was run: as §1
# [11] = molecular target: ETV5 (Homo sapiens, UniProt P41161 1-510); settings: protein: recombinant; tags: N-terminal GST; dsDNA, one strand shown
# How it was run: as §1
# [12] = molecular target: HSF1 (Homo sapiens, UniProt Q00613 1-529); settings: protein: recombinant; tags: N-terminal GST; chain copies: 3; dsDNA, one strand shown
# How it was run: as §1
# [13] = molecular target: T8, SPIC (Homo sapiens, UniProt Q8N5J4 1-248); settings: protein: recombinant; tags: N-terminal GST; dsDNA, one strand shown
# T8 sequence: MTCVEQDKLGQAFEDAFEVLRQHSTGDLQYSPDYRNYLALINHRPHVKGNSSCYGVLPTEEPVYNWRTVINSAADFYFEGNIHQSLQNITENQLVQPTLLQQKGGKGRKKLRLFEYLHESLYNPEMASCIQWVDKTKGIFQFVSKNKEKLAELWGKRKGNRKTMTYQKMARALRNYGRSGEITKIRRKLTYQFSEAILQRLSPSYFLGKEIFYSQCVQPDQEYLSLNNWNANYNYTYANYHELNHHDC
# How it was run: as §1
# [14] = molecular target: ELF4 (Homo sapiens, UniProt Q99607 1-663); settings: protein: recombinant; tags: N-terminal GST; dsDNA, one strand shown
# How it was run: as §1
# [15] = molecular target: T9, ELK4 (Homo sapiens, UniProt P28324-2 1-405); settings: protein: recombinant; tags: N-terminal GST; dsDNA, one strand shown
# T9 sequence: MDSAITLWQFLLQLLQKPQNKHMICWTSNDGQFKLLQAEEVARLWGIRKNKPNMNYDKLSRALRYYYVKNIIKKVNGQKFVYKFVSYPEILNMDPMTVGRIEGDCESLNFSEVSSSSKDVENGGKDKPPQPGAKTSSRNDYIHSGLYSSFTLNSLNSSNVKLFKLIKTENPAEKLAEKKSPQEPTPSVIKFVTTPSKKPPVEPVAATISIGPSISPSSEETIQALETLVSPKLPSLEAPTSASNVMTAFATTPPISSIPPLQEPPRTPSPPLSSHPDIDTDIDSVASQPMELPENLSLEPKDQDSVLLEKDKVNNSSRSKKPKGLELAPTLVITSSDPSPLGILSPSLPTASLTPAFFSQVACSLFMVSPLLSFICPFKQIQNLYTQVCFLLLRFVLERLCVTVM
# How it was run: as §1
# [16] = molecular target: T10, ETV2 (Homo sapiens, UniProt O00321 1-342); settings: protein: recombinant; tags: N-terminal GST; dsDNA, one strand shown
# T10 sequence: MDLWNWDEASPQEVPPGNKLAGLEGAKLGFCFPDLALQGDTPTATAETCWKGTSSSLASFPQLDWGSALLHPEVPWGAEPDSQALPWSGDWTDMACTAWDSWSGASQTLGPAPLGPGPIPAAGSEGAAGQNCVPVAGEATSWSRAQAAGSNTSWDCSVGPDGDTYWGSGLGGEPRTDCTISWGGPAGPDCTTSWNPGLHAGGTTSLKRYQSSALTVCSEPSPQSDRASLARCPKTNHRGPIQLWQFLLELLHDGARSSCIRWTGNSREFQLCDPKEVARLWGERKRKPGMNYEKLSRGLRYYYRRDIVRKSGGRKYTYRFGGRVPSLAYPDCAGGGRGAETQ
# How it was run: as §1
# [17] = molecular target: T11, ELF3 (Homo sapiens, UniProt P78545 1-371); settings: protein: recombinant; tags: N-terminal GST; dsDNA, one strand shown
# T11 sequence: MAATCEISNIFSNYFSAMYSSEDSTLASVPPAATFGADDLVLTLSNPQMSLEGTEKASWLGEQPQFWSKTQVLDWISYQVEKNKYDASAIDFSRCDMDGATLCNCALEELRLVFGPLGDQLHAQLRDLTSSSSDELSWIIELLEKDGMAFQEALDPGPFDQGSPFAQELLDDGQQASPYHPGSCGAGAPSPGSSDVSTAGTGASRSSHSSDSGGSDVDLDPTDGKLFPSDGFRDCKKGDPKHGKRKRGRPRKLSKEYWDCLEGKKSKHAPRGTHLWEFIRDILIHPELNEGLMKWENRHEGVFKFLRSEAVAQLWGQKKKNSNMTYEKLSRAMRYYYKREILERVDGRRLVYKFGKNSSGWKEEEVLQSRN
# How it was run: as §1
# [18] = molecular target: CRX (Homo sapiens, UniProt O43186 1-299); settings: protein: recombinant; tags: N-terminal GST; dsDNA, one strand shown
# How it was run: as §1
# [19] = molecular target: ETV1 (Homo sapiens, UniProt P50549 1-477); settings: protein: recombinant; tags: N-terminal GST; dsDNA, one strand shown
# How it was run: as §1
# HSF1, sequence (Q00613 whole entry): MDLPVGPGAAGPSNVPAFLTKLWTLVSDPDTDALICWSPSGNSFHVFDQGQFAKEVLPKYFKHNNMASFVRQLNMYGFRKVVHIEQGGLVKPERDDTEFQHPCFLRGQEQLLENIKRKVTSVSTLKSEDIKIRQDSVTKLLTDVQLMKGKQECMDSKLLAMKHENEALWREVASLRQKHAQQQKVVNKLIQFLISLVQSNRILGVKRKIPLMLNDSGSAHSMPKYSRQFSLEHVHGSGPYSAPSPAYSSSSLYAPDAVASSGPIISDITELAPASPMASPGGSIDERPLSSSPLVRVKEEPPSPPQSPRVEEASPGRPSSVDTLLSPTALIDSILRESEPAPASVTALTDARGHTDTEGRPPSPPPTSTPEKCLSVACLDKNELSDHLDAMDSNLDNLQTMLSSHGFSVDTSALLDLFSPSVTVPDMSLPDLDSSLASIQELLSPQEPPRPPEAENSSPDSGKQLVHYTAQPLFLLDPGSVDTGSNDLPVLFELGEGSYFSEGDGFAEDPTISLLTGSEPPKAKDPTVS
# ELF4, sequence (Q99607 whole entry): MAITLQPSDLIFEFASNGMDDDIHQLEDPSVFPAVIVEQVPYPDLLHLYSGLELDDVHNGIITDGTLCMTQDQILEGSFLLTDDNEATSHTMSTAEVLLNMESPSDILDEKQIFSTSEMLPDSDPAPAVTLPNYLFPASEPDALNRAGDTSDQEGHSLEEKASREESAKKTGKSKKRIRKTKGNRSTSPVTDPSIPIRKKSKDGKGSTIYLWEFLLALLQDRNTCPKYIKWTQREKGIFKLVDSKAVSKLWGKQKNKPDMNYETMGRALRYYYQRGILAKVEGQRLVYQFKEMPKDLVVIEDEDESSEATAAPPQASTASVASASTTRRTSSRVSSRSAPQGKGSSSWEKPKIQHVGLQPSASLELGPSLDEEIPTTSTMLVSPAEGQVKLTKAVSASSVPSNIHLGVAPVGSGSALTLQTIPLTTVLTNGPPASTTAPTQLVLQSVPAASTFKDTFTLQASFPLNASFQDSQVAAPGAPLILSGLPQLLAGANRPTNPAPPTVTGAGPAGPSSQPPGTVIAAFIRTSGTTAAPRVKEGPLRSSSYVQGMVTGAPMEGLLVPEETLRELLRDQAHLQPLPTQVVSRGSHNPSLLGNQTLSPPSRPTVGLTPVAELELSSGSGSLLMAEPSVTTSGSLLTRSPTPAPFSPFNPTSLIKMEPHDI
# ETV1, sequence (P50549 whole entry): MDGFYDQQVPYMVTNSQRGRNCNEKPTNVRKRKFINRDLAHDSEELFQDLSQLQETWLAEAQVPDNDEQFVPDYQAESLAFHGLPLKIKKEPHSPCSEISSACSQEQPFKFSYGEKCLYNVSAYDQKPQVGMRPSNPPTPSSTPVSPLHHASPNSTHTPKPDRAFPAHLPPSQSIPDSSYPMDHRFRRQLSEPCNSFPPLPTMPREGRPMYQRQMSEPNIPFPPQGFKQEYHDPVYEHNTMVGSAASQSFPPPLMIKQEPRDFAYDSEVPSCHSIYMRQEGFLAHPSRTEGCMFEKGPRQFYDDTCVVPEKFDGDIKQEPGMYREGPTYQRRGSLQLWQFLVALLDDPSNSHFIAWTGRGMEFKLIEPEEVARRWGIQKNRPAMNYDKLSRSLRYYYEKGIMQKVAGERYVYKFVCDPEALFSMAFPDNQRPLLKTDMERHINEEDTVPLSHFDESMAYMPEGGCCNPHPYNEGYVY
# SPIB, sequence (Q01892 whole entry): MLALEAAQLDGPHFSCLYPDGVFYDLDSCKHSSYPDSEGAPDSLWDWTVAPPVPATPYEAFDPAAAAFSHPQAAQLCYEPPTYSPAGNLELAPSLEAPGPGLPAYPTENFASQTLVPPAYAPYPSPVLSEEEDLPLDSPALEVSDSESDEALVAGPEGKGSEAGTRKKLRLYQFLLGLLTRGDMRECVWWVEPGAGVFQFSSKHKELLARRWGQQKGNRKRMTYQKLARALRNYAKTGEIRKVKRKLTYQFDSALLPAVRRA
# ELF1, sequence (P32519 whole entry): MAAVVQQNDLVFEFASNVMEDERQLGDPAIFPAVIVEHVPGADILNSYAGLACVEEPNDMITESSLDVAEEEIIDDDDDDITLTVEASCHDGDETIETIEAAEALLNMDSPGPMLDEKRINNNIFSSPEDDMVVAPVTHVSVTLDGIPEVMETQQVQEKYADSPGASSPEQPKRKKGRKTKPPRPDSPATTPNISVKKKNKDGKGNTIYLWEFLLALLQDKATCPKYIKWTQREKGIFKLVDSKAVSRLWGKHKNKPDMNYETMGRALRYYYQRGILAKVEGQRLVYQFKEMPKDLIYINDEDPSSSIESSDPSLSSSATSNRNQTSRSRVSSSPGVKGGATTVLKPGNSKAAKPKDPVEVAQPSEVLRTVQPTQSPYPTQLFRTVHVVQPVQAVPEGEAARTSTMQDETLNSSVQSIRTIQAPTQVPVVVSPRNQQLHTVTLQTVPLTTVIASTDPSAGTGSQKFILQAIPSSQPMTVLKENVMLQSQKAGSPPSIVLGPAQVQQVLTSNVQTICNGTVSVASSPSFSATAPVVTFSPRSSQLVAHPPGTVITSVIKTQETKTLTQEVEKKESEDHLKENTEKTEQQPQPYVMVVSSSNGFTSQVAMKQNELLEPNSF
# ETV5, sequence (P41161 whole entry): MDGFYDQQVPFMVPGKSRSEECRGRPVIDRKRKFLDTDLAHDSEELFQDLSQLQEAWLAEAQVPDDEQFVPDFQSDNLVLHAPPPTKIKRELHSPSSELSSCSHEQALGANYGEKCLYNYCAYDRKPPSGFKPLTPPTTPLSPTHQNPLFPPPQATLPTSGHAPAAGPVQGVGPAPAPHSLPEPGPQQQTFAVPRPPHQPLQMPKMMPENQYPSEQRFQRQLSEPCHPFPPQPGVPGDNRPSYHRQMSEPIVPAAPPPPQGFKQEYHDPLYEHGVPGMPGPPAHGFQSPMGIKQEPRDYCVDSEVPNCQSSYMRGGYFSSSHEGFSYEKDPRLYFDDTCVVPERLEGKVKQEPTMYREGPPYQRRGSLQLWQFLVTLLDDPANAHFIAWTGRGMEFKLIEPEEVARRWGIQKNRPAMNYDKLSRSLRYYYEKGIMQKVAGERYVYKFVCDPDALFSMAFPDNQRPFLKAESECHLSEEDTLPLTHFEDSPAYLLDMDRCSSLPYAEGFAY
# CRX, sequence (O43186 whole entry): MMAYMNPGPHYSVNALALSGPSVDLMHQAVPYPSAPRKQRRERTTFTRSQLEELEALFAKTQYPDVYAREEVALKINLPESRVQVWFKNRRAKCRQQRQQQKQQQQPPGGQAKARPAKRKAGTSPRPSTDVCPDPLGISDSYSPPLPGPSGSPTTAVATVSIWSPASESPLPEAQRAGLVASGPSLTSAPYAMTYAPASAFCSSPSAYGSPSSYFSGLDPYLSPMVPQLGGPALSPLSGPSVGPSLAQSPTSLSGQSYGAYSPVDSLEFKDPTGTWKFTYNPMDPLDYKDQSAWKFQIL
sequence,measurement,setting,value
ATCCCA,binding signal,[1],"1.07 fold enrichment (6-mer frequency, TF over GST control)"
same,binding signal,[2],"1.14 fold enrichment (6-mer frequency, TF over GST control)"
same,binding signal,[3],"1.15 fold enrichment (6-mer frequency, TF over GST control)"
same,binding signal,[4],"1.2 fold enrichment (6-mer frequency, TF over GST control)"
same,binding signal,[5],"1.22 fold enrichment (6-mer frequency, TF over GST control)"
same,binding signal,[6],"1.15 fold enrichment (6-mer frequency, TF over GST control)"
same,binding signal,[7],"1.03 fold enrichment (6-mer frequency, TF over GST control)"
same,binding signal,[8],"1.05 fold enrichment (6-mer frequency, TF over GST control)"
same,binding signal,[9],"1.2 fold enrichment (6-mer frequency, TF over GST control)"
same,binding signal,[10],"1.14 fold enrichment (6-mer frequency, TF over GST control)"
same,binding signal,[11],"1.11 fold enrichment (6-mer frequency, TF over GST control)"
same,binding signal,[12],"1.34 fold enrichment (6-mer frequency, TF over GST control)"
same,binding signal,[13],"1.07 fold enrichment (6-mer frequency, TF over GST control)"
same,binding signal,[14],"1.1 fold enrichment (6-mer frequency, TF over GST control)"
same,binding signal,[15],"1.13 fold enrichment (6-mer frequency, TF over GST control)"
same,binding signal,[16],"1.14 fold enrichment (6-mer frequency, TF over GST control)"
same,binding signal,[17],"1.23 fold enrichment (6-mer frequency, TF over GST control)"
same,binding signal,[18],"1.69 fold enrichment (6-mer frequency, TF over GST control)"
same,binding signal,[19],"1.09 fold enrichment (6-mer frequency, TF over GST control)"
